For 40 molecules, outcome and AC50 results are on record in PubChem BioAssay (EPA / NIEHS).

Each structure is given as a SMILES string. Activity calls are given as the source filed them. Rule for the calls: active = hit-call score of the fitted dose curve at least 0.9, where 1 is the maximum; inactive = score below 0.9.

A short description of this assay: BSK_MyoF_SRB: Viability Assessment in the BioMAP Diversity Plus: MyoF Assay (AID 2284267). The settings on record: primary human lung fibroblasts. As for the experimental part: BSK_MyoF is a cell-based, multiplexed-readout assay that uses lung fibroblasts, […], with measurements taken at 24 hours after chemical dosing in a microplate: 96-well plate.BSK_MyoF_SRB is an assay component measured in the BSK_MyoF assay. It measures 0.1% sulforhodamine related to cell death using Sulforhodamine staining technology.Data from the assay component BSK_MyoF_SRB was analyzed at the endpoint, BSK_MyoF_SRB, in the positive analysis fitting direction relative to DMSO as the negative control and baseline of activity. Using a type of viability reporter, gain or loss-of-signal activity can be used to understand protein changes. To generalize the intended target to other relatable targets, this assay endpoint is annotated to the 'cell morphology' intended target family, where the subfamily is 'cell conformation'.
The levels of cell surface (or secreted, indicated by the prefix "s") biomarker endpoints were measured by ELISA. Overt cytotoxicity to cells in confluent adherent cultures (all systems other than the BT system) was assessed by measuring total protein levels using sulforhodamine B (SRB) staining in parallel cultures at the time of biomarker measurements, indicated as SRB endpoints. For proliferation assays for adherent cell types, individual cell types are cultured at sub-confluence and relative cell numbers quantified by SRB staining at time points optimized for each system (48 h: 3C and CASM3C systems; 72 h: BT and HDF3CGF systems; 96 h: SAg system). SRB was performed by staining cells with 0.1% SRB after fixation with 10% TCA and reading wells at 560 nm.Viability and proliferation of PBMC (T cells) was quantified by Alamar Blue reduction for the SAg and BT systems. For PBMC viability (referred to as PBMC Cytotoxicity within the assay endpoint names), cells were plated (75,000/well in a 96-well plate) and then chemical samples added for 1 h before addition of activators, SEB and TSST-1 (20 ng/mL final concentration each). Cells were incubated for 90 h. Then, Alamar Blue (20 uL/well) (Invitrogen, Cat DAL1100) was added for 6 h, and the plates were read with a fluorescence microplate reader at 546/580 nm (excitation/emission). For PBMC proliferation, cells were plated and activated as above but incubated for only 16 h prior to addition of Alamar Blue. Plates were read after 6 h.
On to `CCCCN(CCCC)C(=S)[S-].CCCCN(CCCC)C(=S)[S-].[Ni+2]`, for which the result was inactive. As a reminder, the AC50 is the midpoint of the concentration-response curve, whichever way the signal moves. Take `c1ccc(-c2cccc(-c3ccccc3)c2)cc1`: the half-maximal activity concentration (AC50) is 22.5 µM (active). Consider `CC(C)N(C(=O)CCl)c1ccccc1`, for which the concentration at half-maximal activity (AC50) is 3.67 µM (active).

Take `Oc1c(Br)cc(Br)cc1Br`: the outcome was inactive.

Take `COCC(=O)N(c1c(C)cccc1C)[C@H](C)C(=O)OC`: the result was inactive. With `Cc1cc(Cl)ccc1N`, the result was inactive. Turning to `Oc1cccc(-c2ccccc2)c1`, the half-maximal activity concentration (AC50) is 31.1 µM (active). Same read-out and setting: the value for `OC(Cc1ccccc1Cl)(Cn1[nH]cnc1=S)C1(Cl)CC1` (stereo not given) was 32.2 µM (active). With `Cc1ccc(OP(=O)(Oc2ccc(C)cc2C)Oc2ccc(C)cc2C)c(C)c1`, the result was inactive. As to `CCN(CC)C(=O)C(Cl)=C(C)OP(=O)(OC)OC`, the outcome was inactive.

Take `NC(=O)CCl`: the result was inactive.

With `Cc1cc(C(C)(C)c2ccc(O)c(C)c2)ccc1O`, the AC50 is 13.7 µM (active). Regarding `Cc1c([N+](=O)[O-])c(C)c([N+](=O)[O-])c(C(C)(C)C)c1[N+](=O)[O-]`, the outcome was inactive.

For the molecule `OC(Cc1ccccc1Cl)(Cn1cncn1)C1(Cl)CC1` (stereo not given), the outcome was inactive. Turning to `C=CC(Cl)CCl` (stereo not given), the AC50 is 9.58 µM (active). For `Cc1ccccc1OP(=O)(Oc1ccccc1C)Oc1ccccc1C`, the AC50 was 12.8 µM (active). As to `O=[N+]([O-])c1cccc2ccccc12`, the result was inactive.

With `Cc1ccccc1OP(=O)(Oc1ccccc1)Oc1ccccc1`, the AC50 was 20 µM (active). Turning to `O=C(CCl)NCO`, the outcome was inactive. Regarding `N#CCCC(Br)(C#N)CBr` (stereo not given), the AC50 was 14.1 µM (active). As for `CC(C)(COCC1CO1)COCC1CO1` (stereo not given), the outcome was inactive. In the case of `Cc1ccc2nc3sc(=O)sc3nc2c1`, the outcome was inactive.

Consider `CCC(C)(C#N)N=NC(C)(C#N)CC` (stereo not given), for which the result was inactive. On to `CCOP(=O)(OCC)OC(=CCl)c1ccc(Cl)cc1Cl`, for which the half-maximal activity concentration (AC50) is 30.4 µM (active). Regarding `Nc1c(Oc2ccccc2)cc(O)c2c1C(=O)c1ccccc1C2=O`, the outcome was inactive. Same read-out and setting: as for `CC(C)(C)c1cc([N+](=O)[O-])cc(C(C)(C)C)c1O`, the entry is “inactive”. Consider `O=C1C=CC(=O)c2ccccc21`, for which the half-maximal activity concentration (AC50) is 4.69 µM (active). Consider `O=C(O)COc1cc(Cl)c(Cl)cc1Cl`, for which the outcome was inactive.

With `C#CCOC(=O)/C=C(C)/C=C/CC(C)CCCC(C)C` (stereo not given), the outcome was inactive.

In the case of `Cc1cccc(OP(=O)(Oc2cccc(C)c2)Oc2cccc(C)c2)c1`, the result was inactive. Same read-out and setting: as for `CC1(C)[C@H](C(=O)O[C@H](C#N)c2cccc(Oc3ccccc3)c2)[C@@H]1/C=C(\Cl)C(F)(F)F`, the entry is “inactive”. In the case of `O=S(=O)(C(Cl)(Cl)Cl)C(Cl)(Cl)Cl`, the concentration at half-maximal activity (AC50) is 3.81 µM (active). Consider `Oc1ccc(Cc2ccc(O)cc2)cc1`, for which the outcome was inactive. Turning to `CCOC(=O)CC(=O)CCl`, the result was inactive.

For the molecule `C[C@]12CC[C@@H](O)C[C@@H]1CC[C@@H]1[C@@H]2CC[C@]2(C)C(=O)CC[C@@H]12`, the result was inactive. For `O=c1oc2ccccc2c(O)c1C(CC(O)c1ccc(-c2ccc(Br)cc2)cc1)c1ccccc1` (stereo not given), the AC50 is 9.02 µM (active).

As for `[Cl][Sn]([c]1ccccc1)([c]1ccccc1)[c]1ccccc1`, the half-maximal activity concentration (AC50) was 1.36 µM (active).

Turning to `CCOP(=S)(OCC)SCS(=O)(=O)C(C)(C)C`, the outcome was inactive. On to `CC(C)=CC1C(C(=O)OCc2cccc(Oc3ccccc3)c2)C1(C)C` (stereo not given), for which the outcome was inactive. Consider `CCOP(=O)(OCC)SCCSCC`, for which the outcome was inactive.
